Measured values as given in PubChem BioAssay AID504843 (Broad Institute, 2011).
The campaign covered roughly 1,200 compounds. About 360 (30%) were called active. The rule behind the calls is not given here. These entries were drawn from the full list. Results with a measured potency or affinity are listed apart.

Assay: antibacterial activity by ATP level – BacTiter-Glo luminescence, cherry-picked samples, counter-screen, dose response (AID 504843);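 note: growth measured after 8 h incubation at 30 °C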
Settings: bacterial growth; series mostly up to 15 µM

SMILES	outcome
COc1ccc2c(c1)c(C(O)CN1CCC(Cc3ccccc3)CC1)c(C)n2C (stereo not drawn)	inactive
O=C(CN1CCN(c2ccc(O)cc2)CC1)Nc1ccc2c(c1)OCCO2	inactive
Cc1c(Nc2ncnc3c2cnn3-c2ccccc2)c(=O)n(-c2ccccc2)n1C	inactive
CCOc1ccc(S(=O)(=O)N2CCCCC2)cc1NC(=O)CN1C(=O)NC(CC)(c2ccccc2)C1=O (stereo not drawn)	inactive
COc1ccc(S(=O)(=O)N2CCOCC2)cc1NC(=O)c1ccc2c(c1)OCO2	inactive
Cc1cc(C)c(C(N)=O)c(Nc2ccc3c(c2)OCCO3)n1	inactive
CCN(CC)CCn1c(=N)n(CC(O)COc2cccc(C)c2)c2ccccc21 (stereo not drawn)	inactive
Cc1ccc(CC(=O)NCCS(=O)c2ccc(Cl)cc2)cc1 (stereo not drawn)	inactive
O=C(CN1CCN(Cc2ccc(Cl)cc2)CC1)N/N=C/c1c[nH]c2ccccc12	inactive
CCOC(=O)[C@H]1[C@H]2COc3ccc(OC)cc3[C@H]2N2C(=O)CN(Cc3ccccc3)C(=O)[C@@]12C	inactive
O=C(CSc1nccc(=O)[nH]1)c1cc2ccccc2o1	inactive
CC(O/N=C/c1ccc(OC(F)F)cc1)C(=O)Nc1cccc(S(=O)(=O)N2CCOCC2)c1 (stereo not drawn)	inactive
Cc1ccc(S(=O)(=O)N2CCOCC2)cc1NC(=O)c1cc2ccccc2oc1=O	inactive
COc1ccc(N2CCN(C3CC(=O)N(c4ccc5c(c4)OCCO5)C3=O)CC2)cc1 (stereo not drawn)	inactive
CCOC(=O)C1=C(C)Nc2ncnn2C1c1cc(Br)ccc1F (stereo not drawn)	inactive
COC(=O)c1ccc(NC(=O)N2CCC(O)(c3cccnc3)CC2)cc1	inactive
Cc1ccc(C(=O)Nc2nc(C)c(C(=O)Nc3ccc4c(c3)CCC4)s2)cc1	inactive
CC(=O)Nc1sc(NC(=O)c2ccccc2)nc1-c1cccs1	inactive
CCCN(C(=O)Cn1c(C(F)(F)F)nc2ccccc21)C1CCS(=O)(=O)C1 (stereo not drawn)	inactive
CC(C)=CCC/C(C)=C/CNC(=O)C[C@H]1C[C@H](C(=O)N2CCOCC2)[C@@]2(C)c3[nH]c4ccc(Cl)cc4c3CCN2C1=O	inactive
CC(=O)CSc1ncnc2sc3c(c12)CCC(C)C3 (stereo not drawn)	inactive
CCOC(=O)Cc1c[nH]c2ccc([N+](=O)[O-])cc12	inactive
CCOCCCNC(=O)c1ccc(Cn2c(=S)[nH]c3c([nH]c4ccc(OC)cc43)c2=O)cc1	inactive
O=C(NCc1ccccc1)c1ccc(F)c(F)c1	inactive
CN(CC(=O)NCc1cccnc1)S(=O)(=O)c1ccccc1	inactive
O=C(Nc1ccccc1Oc1ccccc1)c1ccc(Br)o1	inactive

SMILES	outcome
O=C(N/C(=C/c1ccccc1)C(=O)N1CCCCC1)c1ccc(Br)o1	inactive
O=C(CSc1ncnc2nc[nH]c12)c1ccc2ccccc2c1	inactive
O=C1NC(=O)C(c2ccccc2)(c2ccccc2)N1	inactive
CCN(CC)CC(=O)Nc1ccc(C)cc1C(=O)c1ccccc1	inactive
COc1cc(OC)cc(C(=O)N(CN2CCCC2=O)c2ccccc2OC)c1	inactive
CC(C)(C)NC(=O)C[C@H]1C[C@H](C(=O)N2CCOCC2)[C@@]2(CCC3CCCC3)c3[nH]c4cc(-c5ccco5)ccc4c3CCN2C1=O	inactive
CC(C)[C@@H](C(=O)N1CCNCC1)n1cc(CCO)nn1	inactive
Cc1nc(N)nc(Cl)c1Cc1ccc(Cl)cc1	inactive
COc1cccc(COC(=O)C2CC(=O)N(Cc3ccco3)C2)c1OC (stereo not drawn)	inactive
CC(NC(=O)Nc1nccs1)(C(F)(F)F)C(F)(F)F	inactive
NC(=O)c1ccccc1NC(=O)COc1ccc2c(c1)OCO2	inactive
COC(=O)c1cnc(NNS(=O)(=O)c2ccc(C(F)(F)F)cc2)nc1C(F)(F)F	inactive
COCn1c(-c2cccc(Br)c2)nc2ccccc21	inactive
CNC(=O)C1CCN(S(=O)(=O)c2c(C)noc2/C=C/c2cccc(OC)c2)CC1	inactive
O=C(c1ccc2nc[nH]c2c1)N1CCN(c2ncc(C(F)(F)F)cc2Cl)CC1	inactive
Cc1ccc(NC(=O)c2cccs2)cc1S(=O)(=O)Nc1cccc(Cl)c1	inactive
O=C1c2ccccc2CC1Sc1nnc(-c2ccncc2)o1 (stereo not drawn)	inactive
CC1=CC(=O)[C@@H](O)[C@@H](c2ccccc2Br)N1C	inactive
COc1ccc(NC(=O)CC2(CC(=O)O)CCCC2)cn1	inactive
COc1ccc2[nH]c(C(=O)N(C)c3ccc(F)cc3F)cc2c1	inactive
COc1cccc(NC(=O)CSc2nc3ccccc3c(=O)n2CCCC(=O)NCC2CCCO2)c1 (stereo not drawn)	inactive
O=C(CSc1cn(CCNC(=O)c2c(F)cccc2F)c2ccccc12)NCC1CCCO1 (stereo not drawn)	inactive
C=CCn1c(C)cc(C(=O)CSc2nnc3c(Cl)cc(Cl)cn23)c1C	inactive
CCN(C1CCS(=O)(=O)C1)S(=O)(=O)c1cc(C)ccc1C (stereo not drawn)	inactive
Fc1ccc(-n2c(-c3ccc4ccccc4n3)n[nH]c2=S)cc1Cl	inactive
C=CCOc1cccc(C(=O)N2CCCC(CCC(=O)NCc3ccccc3F)C2)c1 (stereo not drawn)	inactive

SMILES	outcome
CC(C)c1cc(C(N)=O)c(NC(=O)c2cccc(COc3ccc(Cl)cc3)c2)s1	inactive
O=C(CSc1nc2ccccc2c(=O)[nH]1)N1CCN(c2ccccc2F)CC1	inactive
CC(=O)N1c2ccc(S(=O)(=O)N3CCC(C(=O)N4CCN(c5ccccc5F)CC4)CC3)cc2CC1C (stereo not drawn)	inactive
CC(C)c1ccc(C2C(C#N)=C(N)Oc3c2oc(CO)cc3=O)cc1 (stereo not drawn)	inactive
COC(=O)COc1ccc(-n2cnnn2)cc1	inactive
Cc1cccc(N(CC(=O)Nc2cccnc2)S(C)(=O)=O)c1	inactive
O=C(Nc1c2c(nn1-c1ccccc1)CS(=O)(=O)C2)c1cccs1	inactive
COc1ccc(-c2nc3ccccc3o2)cc1NC(=O)c1ccc(Br)o1	inactive
O=C(NNC(=S)Nc1cccc(Cl)c1)c1ccccc1OC(F)F	inactive
CC1CC(OC(=O)C(O)c2ccccc2)CC(C)(C)N1C (stereo not drawn)	inactive
CCOc1ccc(-n2c(SCC(=O)O)nc3sc4c(c3c2=O)CCCC4)cc1	inactive
NC(=O)NC(=O)CSc1nc2sc(-c3ccccc3)cc2c(=O)n1-c1ccccc1	inactive
CCNc1nc(NC(C)(C)C)nc(N(CC)n2cnnc2)n1	inactive
O=C(NCC1CCCO1)C1CCCN(S(=O)(=O)c2ccc(F)cc2)C1 (stereo not drawn)	inactive
CCCCS(=O)(=O)N1CCCC(C(=O)Oc2ccc(Cl)cc2)C1 (stereo not drawn)	inactive
COc1ccccc1C(C[N+](=O)[O-])c1c[nH]c2ccccc12 (stereo not drawn)	inactive
CCOC(=O)[C@H]1[C@H]2COc3ccc(Cl)cc3[C@@H]2N2C(=O)[C@H](C)NC(=O)[C@@]12C	inactive
O=C(c1ccc(-n2cncn2)c([N+](=O)[O-])c1)N1CCN(S(=O)(=O)c2ccc(Br)cc2)CC1	inactive
Cc1cc(C(=O)c2ccccc2)c(NC(=O)CCl)s1	inactive
CCCC(C(=O)NNC(=O)c1cc(C)oc1C)c1ccccc1 (stereo not drawn)	inactive
O=C(O)c1ccc(/C=C2\SC(=Nc3ccccc3)N(c3ccccc3)C2=O)cc1	inactive
CCC1CCCCN1CCNC(=O)CNS(=O)(=O)c1ccc2nc(C)sc2c1 (stereo not drawn)	inactive
Cc1ccccc1NC(=O)NCCN1C(=O)C2C3C=CC(C3)C2C1=O (stereo not drawn)	inactive
CCOc1ccc(NC(=O)CN2C(=O)/C(=C3\SC(=S)N(C4CCS(=O)(=O)C4)C3=O)c3ccccc32)cc1 (stereo not drawn)	inactive
COc1ccc(C(=O)Nc2cnn(Cc3ccc(Cl)cc3)c2)cc1OC	inactive
COc1cc(C(=O)Oc2cc(C)cc(C)c2)cc(OC)c1OC	inactive

SMILES	outcome
CCOC(=O)CC(NC(=O)c1cccc2c1C(=O)N(Cc1cccnc1)C2)c1ccc(OCC)c(OC)c1 (stereo not drawn)	inactive
CCc1ccc(C(C(=O)NC2CCCC2)N(CCOC)C(=O)CCC(=O)Nc2cc(C)on2)cc1 (stereo not drawn)	inactive
CCCCCCCCCCCCN1[C@@H](CC(=O)O)c2cc(C(F)(F)F)ccc2S1(=O)=O	inactive
O=C(NCCCN1CCOCC1)c1cc2cc(Br)ccc2oc1=O	inactive
Cc1c(OCC(=O)NCCCN2CCOCC2)ccc2c1oc(=O)c1ccccc12	inactive
COc1cccc(C2CC(c3cccc(OC)c3)n3nc(N)nc3N2)c1 (stereo not drawn)	inactive
Cc1ccc(NC(=O)C(c2ccc(Cl)cc2)N2CCCCC2)cc1 (stereo not drawn)	inactive
CC(=O)c1ccc(NC(=S)NC(C)c2ccc(Cl)cc2Cl)cc1 (stereo not drawn)	inactive
CCc1ncc(C)nc1CC	inactive
CN1CCN(C(=S)c2cn(Cc3ccc(Br)cc3)c3ccccc23)CC1	inactive
Cc1nn(-c2ccccc2)c(Cl)c1/C=N/NC(=O)c1ccn[nH]1	inactive
Cc1nn(-c2ccccc2)c(Cl)c1/C=C(\CC(=O)O)c1nc2ccccc2s1	inactive
COc1ccc(C(=O)NCC(=O)N/N=C/C(C)=C/c2ccco2)cc1OC	inactive
N/C(=N\OS(=O)(=O)c1ccccc1)c1cccnc1	inactive
CC(Sc1nc2ccccc2c(=O)n1C)C(=O)NC1CCCCC1C (stereo not drawn)	inactive
O=C(NCc1cccs1)c1cccnc1C(=O)O	inactive
CCOCCCNS(=O)(=O)c1ccc(Br)cc1	inactive
O=C1OCCN1C(=O)[C@H]1[C@H](c2ccc(Cl)cc2)C(c2ccccc2)=NN1c1ccccc1	inactive
COc1ccc(N2CCN(C(=O)C3CCCN(S(=O)(=O)c4cccc5cccnc45)C3)CC2)cc1 (stereo not drawn)	inactive
O=C(Nc1ccc2c(c1)OCCO2)N1CCN(c2ccc(F)cc2)CC1	inactive
COc1ccc(Cn2nnnc2C(c2cc3ccc(OC)cc3[nH]c2=O)N2CCC(C)CC2)cc1 (stereo not drawn)	inactive
Cc1ccc(S(=O)(=O)N(CC(=O)Nc2ccccc2-c2ccccc2)c2ccc(C)cc2C)cc1	inactive
CCS(=O)(=O)c1ccc(NC(=O)c2ccccc2Cl)c(O)c1	inactive
CCn1c(CCn2c3ccccc3c3ccccc32)n[nH]c1=S	inactive
CC(=O)NC(Cc1ccc(F)c(F)c1)C(=O)NC1CCN(c2c(Cc3ccccc3)c(C)nc3ncnn23)CC1 (stereo not drawn)	inactive
